Giardia killer: kills Giardia lamblia; Giardia lamblia trophozoite viability; activity change, % at 7.66 µM, hits read low; hit rate 0.15% among 340,000; in the data active = activity change below about -80%; inconclusive = between about -30% and that limit;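 also: parasites exposed to compound for two days anaerobically before the ATP read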
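Giardia trophozoites, 100 cells per well, were exposed to compounds for 48 hrs at 37 deg C under anaerobic conditions; viability was then read as ATP content by bioluminescence after 15-30 min at room temperature.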
TDP1 block: TDP1 (human) enzyme inhibition | AID 485290 | Potency, µM (series often up to 130 µM), inactives show at the top dose activity change, negative = inhibition, usual class: inhibitors | Q9NUW8 | recombinant TDP1, AlphaScreen DNA substrate cleavage | hit rate 0.28% among 350,000; also: potency is read from the fitted curve at half-maximal effect; nearly all actives have a fitted effect of over 40% in size
Target sequence (Q9NUW8 whole entry, looked up): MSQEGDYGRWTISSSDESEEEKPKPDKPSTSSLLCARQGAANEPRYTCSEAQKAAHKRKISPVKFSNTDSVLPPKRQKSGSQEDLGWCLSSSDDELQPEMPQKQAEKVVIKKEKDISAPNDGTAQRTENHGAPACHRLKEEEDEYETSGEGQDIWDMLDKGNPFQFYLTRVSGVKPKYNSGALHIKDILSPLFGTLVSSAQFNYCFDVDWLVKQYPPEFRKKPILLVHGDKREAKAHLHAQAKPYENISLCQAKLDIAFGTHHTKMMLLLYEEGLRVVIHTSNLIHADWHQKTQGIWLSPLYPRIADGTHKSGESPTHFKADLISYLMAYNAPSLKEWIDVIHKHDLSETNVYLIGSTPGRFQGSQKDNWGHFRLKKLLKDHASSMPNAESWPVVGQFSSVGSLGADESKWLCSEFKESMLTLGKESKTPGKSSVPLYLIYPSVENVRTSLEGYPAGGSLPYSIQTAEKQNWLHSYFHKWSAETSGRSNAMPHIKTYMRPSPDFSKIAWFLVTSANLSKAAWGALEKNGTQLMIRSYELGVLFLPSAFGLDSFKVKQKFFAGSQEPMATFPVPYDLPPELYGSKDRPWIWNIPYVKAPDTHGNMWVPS
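Recombinant E. coli-expressed Tdp1 (1 nM) preincubated with compound 15 min at RT, then 5'-biotin/3'-phosphotyrosine-FITC DNA substrate (15 nM) added for 5 min. AlphaScreen beads (10 ug/ml) added, 10 min RT; tyrosine-FITC cleavage read as signal loss.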
TDP1 cell noCPT: qHTS for Inhibitors of human tyrosyl-DNA phosphodiesterase 1 (TDP1): qHTS in cells in absence of CPT; DT40 Tdp1-/- hTDP1 cells, no CPT, ATP luminescence, 48 h; Potency, µM (highest dose often 46.2 µM), inactives show at the highest dose activity change, negative = growth inhibition, hits mostly inhibitors; hit rate 15% among 420,000; AID 686978, 2013; also: potency is read from the fitted curve at half-maximal effect; nearly all actives have a fitted effect of over 55% in size
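Readout: luminescence from CellTiter-Glo after 30 min in the dark at RT. Cells: DT40 Tdp1-/- with stable hTDP1, 400/well. Exposure: compounds alone, ≥48 hr, 37 °C.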
DT40 TDP1 CPT: DT40-hTDP1 cell growth loss with CPT; chicken DT40 Tdp1-/-;hTDP1 cells + 20 nM CPT, ATP luminescence, 48 h; Potency, µM (doses to about 46.2 µM), without a hit: at the top dose activity change, negative = growth inhibition, usual class: inhibitors; hit rate 12% among 420,000; also: potency is read from the fitted curve at half-maximal effect; nearly all actives have a fitted effect of over 55% in size
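Chicken DT40 Tdp1-/- cells stably complemented with human TDP1 were seeded at 400 cells/well in medium containing 20 nM camptothecin, exposed to pin-transferred compounds, and grown at 37 °C for at least 48 hr. Viability was read as ATP luminescence.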
ELG1 DNA repair: blocks ELG1-dependent DNA repair in HEK293T cells; hit rate 2.3% among 330,000; Potency, µM (highest dose often 46.1 µM), inactives show at the highest dose activity change, negative = inhibition, most hits filed as inhibitors; HEK293T ELG1-luciferase reporter, luminescence, 16 h; DNA damage induced by 5-fluorouridine; also: potency is read from the fitted curve at half-maximal effect; nearly all actives have a fitted effect of over 55% in size
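Quantitative HTS, concentration-response format. 2,000 cells/well co-treated with 5-fluorouridine and compound, 16 hr in 5% CO2 at 37 °C; ONE-Glo luminescence read after 30 min.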
IL1B secr inh: inflammasome signaling inhibition, IL-1 beta readout. THP-1 LPS/ATP IL-1B secretion, AlphaLISA, 16 h; stronger effect = lower value. activity change, % at 57.5 µM. hit rate 4.7% among 360,000; in the data active = activity change below about -50%; inconclusive = mostly about -30% to -49%
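Secreted IL-1B measured by AlphaLISA bead assay after 16 h compound exposure of THP-1 cells; compounds (final up to 57.5 uM) added 1 h before LPS (250 ng/mL) and ATP (1.25 mM) stimulation; lower signal means less secretion.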
The depositor's hits bear a star; i = inactive; ? = inconclusive; · = no result shown; [ ] = another dose, or the depositor's remark. Most compounds without a hit are left out; they make up all but 19% or so of the library. Unless noted, calls follow the shape of the dose curve; as a rule, active = well fitted curve in the direction sought with a large enough effect; inconclusive = small, poorly fitted or top-dose-only effect, or another doubt; inactive = no such curve, though single readings can be large; an effect the other way counts as inactive or inconclusive. % is scaled to controls: 0 for no effect and ±100 for the full control effect.

SMILES | Giardia killer | TDP1 block | TDP1 cell noCPT | DT40 TDP1 CPT | ELG1 DNA repair | IL1B secr inh
Cc1ccnc(NC(=O)c2sc3cc(Cl)ccc3c2Cl)c1 | -6 | 3% | -20% | -3% | ? | -14
Cc1nnsc1SCCNC(=O)Nc1ccc(Cl)cc1 | 23 | 3% | ? | ? | 13% | -8
O=C(O)CC1(CC(=O)Nc2cc3ccccc3cn2)CCCCC1 | 4 | 0% | -19% | 4% | 6% | ·
COc1ccc(OC)c(CNC(=O)NCc2noc3ccc(C)cc23)c1 | · | 8% | -26% | -2% | · | ·
CCOc1cc(N2CCOCC2)c(OCC)cc1NC(=O)c1c(C)noc1C | 13 | 4% | -17% | -24% | -22% | -11
COc1ccc(CCNC(=O)Cc2ccccc2)cc1OC | -3 | · | 9% | 1% | 10% | -1
CCc1cnc2c(c1SCC(=O)NCc1ccc(C)cc1)c(=O)n(C)c(=O)n2C | · | -10% | ? | ? | · | ·
C/C=C(/C)C(=O)O[C@@H]1c2cc3c(c(OC)c2-c2c(cc(OC)c(OC)c2OC)[C@@H](OC(C)=O)[C@@H](C)[C@H]1C)OCO3 | 6 | -2% | 16µM* | 18µM* | -7% | 1
CSc1cccc(NC(=O)C2CCCN(S(C)(=O)=O)C2)c1 (centres undefined) | · | · | -25% | -15% | · | -19
CCC1NC(=O)c2cc3ccccc3cc2-n2c1nc1ccc(F)cc1c2=O (centres undefined) | · | · | 23µM* | ? | · | -17
COCC(=O)NC1(c2nnnn2CCOC(=O)Nc2ccc(Cl)cc2)CCCCC1 | 2 | 2% | -19% | -5% | 4% | -26
CC(C)c1ccc2[nH]c(O)c(N=NC(=S)NCCc3ccccc3)c2c1 | -25 | 0% | 8.2µM* | 18µM* | ? | 28
O=C(Nc1cccc(-n2cccn2)c1)C1CCCN(Cc2cc3ccccc3[nH]2)C1 (centres undefined) | -11 | · | ? | 16µM* | ? | -60*
O=C(NCc1ccc(Cl)c(Cl)c1)c1cc(C2CCCCN2C(=O)CCc2ccccc2)on1 (centres undefined) | · | · | ? | ? | · | -12
Cn1c(=O)c2c(-c3ccccc3)n(-c3ccc(N)cc3)cc2n(C)c1=O | · | · | 15µM* | ? | · | 5
COc1cc2c(Nc3ccc(Br)cc3F)ncnc2cc1OCC1CCN(C)CC1 | · | · | 4.7µM* | 4.7µM* | · | ·
CC1(C)CC(=O)c2sc(NC(=O)c3ccccc3)nc2C1 | · | 6% | · | · | ? | ·
N#CCSc1nnc(Cc2cccc3ccccc23)n1C1CCCCC1 | -21 | 4% | -20% | -25% | -12% | -65*
CCN(CC)CCOC(=O)c1ccc(NC(=O)c2nn(-c3ccc(C)cc3)c(=O)c3c2c2ccccc2n3C)cc1 | · | -2% | 0.58µM* | 1.2µM* | · | ·
NC(=O)c1nsc(C(=O)N(Cc2ccco2)C(C(=O)NCc2ccccc2)c2ccc(O)cc2)c1N (centres undefined) | 0 | 3% | 12µM* | ? | ? | -4
CC(=O)N1CCCc2cc(S(=O)(=O)N3CCCC(C(=O)Nc4ccc(C)cc4C)C3)ccc21 (centres undefined) | -8 | 2% | ? | -27% | ? | 21
C=C(C)CNC(=S)N/N=C/c1ccco1 | -12 | 4% | 5.2µM* | 18µM* | 1% | -7
COc1ccc2c(C(=O)NCc3ccc4c(c3)OCO4)c(-c3ccc(S(C)(=O)=O)cc3)sc2c1 | 24 | 1% | 16µM* | 23µM* | ? | 49
CNC(=O)Cn1c(C)cc(=O)c2cccc(OC)c21 | 7 | 3% | -2% | 20% | 20% | 8
O=C(c1ccncc1)N1CCC2(CCN(Cc3nccs3)CC2)CC1 | · | · | -7% | -2% | · | ·
SMILES | Giardia killer | TDP1 block | TDP1 cell noCPT | DT40 TDP1 CPT | ELG1 DNA repair | IL1B secr inh
O=C1CCCc2cc(S(=O)(=O)NCC3CCC(C(=O)NCc4ccc(F)cc4)CC3)ccc2N1 (centres undefined) | · | -3% | ? | ? | · | ·
C=CCN=C1CCCc2c1[nH]c1ccc(C)cc21 | -3 | 5% | 8% | 9% | ? | -1
COc1cccc(NC(=O)c2cnc(SCC(=O)N3CCOCC3)n(C)c2=O)c1 | · | 3% | 15µM* | 15µM* | · | ·
Cc1ccc2c(cnn2C(=O)CCCC(=O)NCc2ccc(Cl)cc2)c1 | 0 | · | ? | 23µM* | 23% | -5
COC(=O)C1(C)CCCC2(C)c3cc(OC)ccc3C(=O)C(Br)C12 (centres undefined) | · | · | 6.5µM* | 12µM* | · | -23
CCc1cc2cc(C(=O)N3CCN(c4ccccc4)CC3)sc2s1 | 2 | 3% | ? | -14% | 0% | 12
Cc1ccc(OCCN2C(=O)C(=O)c3cccc(C)c32)cc1 | -18 | 7% | 2.9µM* | 2.3µM* | 8% | 2
COc1ccc(F)cc1NC(=O)C1CCN(c2nc(-c3ccc(OC)c(OC)c3)no2)CC1 | · | 9% | 16µM* | 4.6µM* | · | ·
O=C(N/N=C\c1ccccn1)c1cccc(C(=O)N/N=C\c2ccccn2)n1 | 3 | · | ? | -5% | · | 23
Cc1ccc(N2C(=O)c3cccc4c(N)ccc(c34)C2=O)c2cccnc12 | 32 | · | 0.021µM* | 0.0082µM* | ? | 150
O=C(c1cc(-c2ccncc2)nc2ccccc12)N1CCN(Cc2ccccc2)CC1 | -4 | 4% | 21µM* | 21µM* | 21µM* | -60*
COC(=O)C1=C(C)NC(C)=C(C(=O)OC)C1/C=C/c1ccccc1 | 1 | -1% | -3% | -10% | ? | -7
COc1ccc(C(CC(=O)Nc2ccc(Br)cn2)N2Cc3ccccc3C2=O)cc1 (centres undefined) | · | 0% | 23µM* | 5.2µM* | · | ·
Cc1c(C(=O)N2CCN(CCc3ccccn3)CC2)oc2ccc(Cl)cc12 | -16 | 4% | ? | ? | -12% | -12
CCOc1ccc(NC(=O)CSc2cn[nH]n2)cc1 | 9 | ? | -54% | -3% | ? | 4
CC[C@]1(O)C[C@@H]2CN(CCc3c([nH]c4ccccc34)[C@](C(=O)OC)(c3cc4c(cc3OC)N(C)[C@H]3[C@](O)(C(=O)OC)[C@@H](C(=O)OC)[C@@]5(CC)C=CCN6CC[C@@]43[C@@H]65)C2)C1 | · | -2%[56.1 µM] | 0.11µM* | 0.084µM* | · | ·
CCc1ccc(NC(=O)Cn2c(=O)n(CCCC(=O)NCc3ccccc3OC)c(=O)c3ccccc32)cc1 | · | 2% | -17% | -16% | · | ·
O=C(NNC(=O)c1ccc(Br)s1)c1csc(N2CCOCC2)n1 | ? | -8% | -25% | -9% | 19% | -16
NS(=O)(=O)c1ccc(N/N=C/c2cn(-c3ccccc3)nc2-c2ccccc2)c([N+](=O)[O-])c1 | -9 | 0% | 12µM* | 4.1µM* | 11% | -78*
Cc1ccc2ncc3c(-c4ccccc4)nn(CC(=O)NC4CCCCC4)c3c2c1 | · | 7% | -5% | -21% | · | ·
